The whole screen tested about 360,000 compounds, of which about 270 (0.075%) were called active. A call without a number means that no potency is given here. This is one part of a sample in which actives are shown more often than they occur. The call rests on the fitted dose curve; in most records, active means well fitted activation curve with a large enough effect; inconclusive means small, poorly fitted or top-dose-only effect; inactive means no such curve, though single readings can be large or run the other way.
Target: Rap guanine nucleotide exchange factor 3 (Homo sapiens) (UniProt O95398)
Sequence (O95398 whole entry, looked up): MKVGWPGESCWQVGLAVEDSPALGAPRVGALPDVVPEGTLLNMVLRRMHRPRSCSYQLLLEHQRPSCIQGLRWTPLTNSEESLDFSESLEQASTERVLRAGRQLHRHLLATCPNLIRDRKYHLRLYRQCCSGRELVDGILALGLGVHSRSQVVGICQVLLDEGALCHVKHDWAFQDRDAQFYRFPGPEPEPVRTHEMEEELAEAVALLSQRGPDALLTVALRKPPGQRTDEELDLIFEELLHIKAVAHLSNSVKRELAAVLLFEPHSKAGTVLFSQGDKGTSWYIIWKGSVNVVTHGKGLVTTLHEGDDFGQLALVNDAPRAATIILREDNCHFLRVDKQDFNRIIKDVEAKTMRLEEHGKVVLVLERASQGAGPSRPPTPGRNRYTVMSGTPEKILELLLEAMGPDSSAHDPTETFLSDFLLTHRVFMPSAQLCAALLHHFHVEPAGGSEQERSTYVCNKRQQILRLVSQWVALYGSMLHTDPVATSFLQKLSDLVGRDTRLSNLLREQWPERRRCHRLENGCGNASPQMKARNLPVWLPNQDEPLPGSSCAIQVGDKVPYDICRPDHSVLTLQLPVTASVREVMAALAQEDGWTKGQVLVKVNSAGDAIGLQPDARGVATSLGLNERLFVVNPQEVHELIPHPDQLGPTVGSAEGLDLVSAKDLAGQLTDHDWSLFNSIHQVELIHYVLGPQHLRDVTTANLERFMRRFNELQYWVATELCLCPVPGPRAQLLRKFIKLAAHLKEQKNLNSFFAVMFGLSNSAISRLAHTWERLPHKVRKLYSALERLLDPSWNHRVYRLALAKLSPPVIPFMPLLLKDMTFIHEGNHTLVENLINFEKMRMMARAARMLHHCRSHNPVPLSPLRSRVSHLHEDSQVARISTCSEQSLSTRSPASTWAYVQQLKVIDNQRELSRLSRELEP
Experiment: qHTS for Agonist of cAMP-regulated guanine nucleotide exchange factor 3 (EPAC1): primary screen; further: nearly all actives have a fitted effect of over 60% in size
Conditions: biochemical assay; series mostly up to 154 µM
Excerpt: In multi-cellular eukaryotic organisms, the effects of cAMP are transduced by two ubiquitously-expressed intracellular cAMP receptors, the classic protein kinase A/cAMP-dependent protein kinase (PKA/cAPK) and the more recently discovered exchange protein directly activated by cAMP/cAMP-regulated guanine nucleotide exchange factor (EPAC/cAMP-GEF). Both PKA and EPAC are ubiquitously expressed in all tissues, and an increase in intracellular cAMP levels will lead to the activation of both PKA and EPAC. Therefore, careful dissections of the individual role and relative contribution of EPAC and PKA within the overall cAMP signaling in various model systems are critical for further elucidating the mechanism of cAMP signaling. To date no EPAC-specific antagonists and agonist, as well as isoform-specific agonists have been reported, and developing EPAC-specific pharmacological probes to determine the physiological functions that EPAC play in the overall cAMP-mediated signaling remains a major challenge within the research field. Furthermore, identified regulators of EPAC may lead to new mechanism-based therapeutic strategies specifically targeting the EPAC / cAMP-signaling components as EPAC has been implicated to play important roles in major human pathological conditions such as diabetes, heart disease, and cancer.
This qHTS will be used to screen the Molecular Libraries Small Molecule Repository (MLSMR) as a concentration-titration series using the NCGC unique quantitative screening (qHTS) platform to find activators for EPAC1. In addition, this assay will also be used as a counterscreen for the EPAC2 qHTS. This fluorescent based assay is developed and validated for EPAC1 that measures exchange using EPAC effector Rap1 complex with BODIPY-GDP, a GDP analog with a tethered fluorophores. Activators are identified by monitoring the change in fluorescence signal as the exchanged free BODIPY-GDP has a reduced fluorescence compared to Rap1-bound BODIPY-GDP. Increase in signal (activation) is the desired outcome for the EPAC1 agonist while no activity in this assay is desired for the EPAC2 agonist counterscreen.
[1] de Rooij, J., Zwartkruis, F. J., Verheijen, M. H., Cool, R. H., Nijman, S. M., Wittinghofer, A., and Bos, J.L. (1998) Nature 396, 474-477
NIH Chemical Genomics Center [NCGC]
NIH Molecular Libraries Probe Centers Network [MLPCN]
Assay Submitter (PI): Xiaodong Cheng, The University of Texas Medical Branch
Briefly, three uL of reagents (100 nM EPAC1, 250 nM RAP1B-BODIPY-GDP, 50 uM GDP) were dispensed into a 1536-well Greiner black solid-bottom medium binding assay plate. Controls and test compounds (23 nL) were transferred to the plate via a Kalypsys pin tool equipped with a 1536-pin array. The plates were centrifuged at 1,000 rpm for 15 seconds followed by 5 minute incubation at room temperature. The assay plates were read at 5 minute intervals for 30 minutes in the ViewLux plate reader using 480nm excitation and 540nm emission filters. The results were normalized to the agonist positive control of 6.5 mM cAMP.
Potency means the concentration at half of the fitted maximal effect.

`C=CCN(CC=C)C(=O)COC(=O)c1n[nH]c2ccccc12` was tested. Which Potency did it give?
The Potency was “inactive”.

`O=C(CN1CCc2ccccc2C1)Nc1cccc(S(=O)(=O)N2CCOCC2)c1` was tested. Which Potency did it give?
The Potency was “inactive”.

`CCOc1cc(/C=C2/N=C(c3ccc(C(C)(C)C)cc3)OC2=O)cc(Cl)c1OS(C)(=O)=O` was tested. Which Potency did it give?
The Potency was “inactive”.

Which Potency does the source give for `Cc1ccsc1CNn1cnnc1SCc1ccccc1F` here?
The Potency was “inactive”.

With `COCCN1C(=O)c2oc3c(C)cc(C)cc3c(=O)c2C1c1cccc(O)c1` (centres undefined) as the molecule, how does the Potency read?
Its Potency is “inactive”.

Which Potency does the source give for `NC(=O)C1=C[C@H](c2csc3ccccc23)C[C@H](OCc2ccc(CO)cc2)O1` here?
The Potency was “inactive”.

How did the Potency turn out when `Cc1ccc(Cl)cc1NC(=O)COC(=O)CC(C)(C)C` was run?
The Potency was “inactive”.

Which Potency does the source give for `O=C(NCCC1CCCCN1S(=O)(=O)c1ccccc1)C(=O)NCC1CCCO1` (centres undefined) here?
Its Potency is “inactive”.

`CCc1c(O)nc(SCC(=O)N2CCCCC2)n(-c2ccccc2C)c1=O` was tested. Which Potency did it give?
Its Potency is “inactive”.

Which Potency does the source give for `CC(=O)Oc1ccc(Cn2c(C)c(C(=O)NCc3ccc(C#N)cc3)sc2=O)cc1` here?
The Potency was “inactive”.

How did the Potency turn out when `C(#CCN1CCOCC1)CCCN1CCOCC1` was run?
Its Potency is “inactive”.

`CS(=O)(=O)/C(C#N)=C/c1cccn1S(=O)(=O)c1ccc([N+](=O)[O-])cc1` was tested. Which Potency did it give?
The Potency was “inactive”.

With `COC(=O)CN(c1cccc(C(C)=O)c1)S(C)(=O)=O` as the molecule, how does the Potency read?
The Potency was “inactive”.

`CN(C)c1ccc(C2Nc3ccccc3C(=O)N2NS(=O)(=O)c2ccccc2)cc1` (centres undefined) was tested. Which Potency did it give?
The Potency was “inactive”.

`NC(=O)c1ccsc1NC(=O)COC(=O)COc1ccc(C=O)cc1` was tested. Which Potency did it give?
Its Potency is “inactive”.

Which Potency does the source give for `COc1ccc2c3c1O[C@H]1C[C@@H](O)C=C[C@@]31CCN(C)C2` here?
Its Potency is “inactive”.

For `O=C(Nc1ccccc1Cl)NC1(C(=O)N2CCOCC2)CCCCC1`, which Potency is on record?
Its Potency is “inactive”.

Which Potency does the source give for `CCOC(=O)c1c(NC(=O)CNC2CCCc3ccccc32)sc(C(N)=O)c1C` (centres undefined) here?
The Potency was “inactive”.

Which Potency does the source give for `COCCCNc1nc2ccccc2nc1NS(=O)(=O)c1ccc(F)cc1` here?
Its Potency is “inactive”.

`Cn1c(NC(=O)c2ccco2)c(-c2ccccc2Cl)c(=O)c2ccccc21` was tested. Which Potency did it give?
The Potency was “inactive”.

Which Potency does the source give for `CCCn1c(C)cc(/C=C(\C#N)C(=O)OCC(=O)N(C)c2c(N)n(Cc3ccccc3)c(=O)[nH]c2=O)c1C` here?
Its Potency is “inactive”.

Which Potency does the source give for `CCCCCn1c(SCCC(C)C)nc2c1c(=O)[nH]c(=O)n2C` here?
Its Potency is “inactive”.

For `Cc1ccsc1C(=O)N[C@@H](C)c1nnc2ccccn12`, which Potency is on record?
Its Potency is “inactive”.

`Cn1cnc([N+](=O)[O-])c1Nc1ccccc1O` was tested. Which Potency did it give?
Its Potency is “inactive”.

With `O=C(C1CCN(c2nnc(-n3cccc3)s2)CC1)N1CCc2ccccc2C1` as the molecule, how does the Potency read?
The Potency was “inactive”.

`O=C(NC(=S)Nc1ccc(Br)cc1F)C1CCCCC1` was tested. Which Potency did it give?
The Potency was “inactive”.

With `Cc1cccc(OCC(O)Cn2c(N3CCCCC3)nc3c2c(=O)[nH]c(=O)n3C)c1` (centres undefined) as the molecule, how does the Potency read?
The Potency was “inactive”.

`Oc1ccc2ccc3cccc[n+]3c2c1` was tested. Which Potency did it give?
Its Potency is 89.1 µM (active).

`CCOC(=O)C1CCN(C(=O)CSc2cc(=O)n(C)c3ccccc23)CC1` was tested. Which Potency did it give?
Its Potency is “inactive”.

How did the Potency turn out when `COc1ccc(N2CCN(C(CNS(=O)(=O)c3ccc(C)cc3)c3ccccc3)CC2)cc1` (centres undefined) was run?
Its Potency is “inactive”.

For `O=c1c2ccccc2ccc2ccc(P(=O)(O)O)cc12`, which Potency is on record?
The Potency was “inactive”.

With `CCOC(=O)c1cc(-c2ccc(F)cc2)n(CC(=O)NCc2ccccn2)c1C` as the molecule, how does the Potency read?
The Potency was “inactive”.

With `O=C(NC(C(=O)NCCN1CCOCC1)C12CC3CC(CC(C3)C1)C2)C1CCCCC1` (centres undefined) as the molecule, how does the Potency read?
Its Potency is “inactive”.

Which Potency does the source give for `CC(C)Oc1ccc(C(=O)NC(C)(C)CO)cc1` here?
The Potency was “inactive”.

Which Potency does the source give for `C[C@@H]1CN([C@H](C)CO)C(=O)c2cc(NC(=O)NC3CCCCC3)ccc2O[C@H]1CN(C)S(C)(=O)=O` here?
The Potency was “inactive”.

With `Cc1ccc(S(=O)(=O)N2CCCCC2)cc1C(=O)N(C)CC(=O)Nc1cccc(F)c1` as the molecule, how does the Potency read?
The Potency was “inactive”.

`Cc1ccccc1-n1cc(CNC(=O)C2CCC(=O)N(C3CC3)C2)cn1` (centres undefined) was tested. Which Potency did it give?
Its Potency is “inactive”.

With `O=C(COc1ccc2ccccc2c1)N1CCN(C(=O)c2cccs2)CC1` as the molecule, how does the Potency read?
The Potency was “inactive”.

For `CC(=O)Nc1ccc(S(=O)(=O)NNC(=O)CCc2ccccc2)cc1`, which Potency is on record?
Its Potency is “inactive”.

With `O=C(NCCc1ccco1)C(=O)NCCC1CCCCN1S(=O)(=O)c1ccccc1` (centres undefined) as the molecule, how does the Potency read?
Its Potency is “inactive”.

How did the Potency turn out when `O=C(Nc1cc2c3c(c1)CC(=O)N3CCC2)c1ccccc1F` was run?
The Potency was “inactive”.

With `O=C(CSc1nnc2c(n1)[nH]c1ccccc12)NC1CCCCC1` as the molecule, how does the Potency read?
Its Potency is “inactive”.

Which Potency does the source give for `CC[C@H](C)C(=O)N[C@H]1CCCN1C(=O)/C=C/c1ccccc1` here?
Its Potency is “inactive”.

For `Cc1ccc(CN2CCN(c3ccccc3Cl)CC2)o1`, which Potency is on record?
Its Potency is “inactive”.

— PubChem BioAssay AID720707 (National Center for Advancing Translational Sciences (NCATS), 2013)
